For assay [1], the target named is Progesterone receptor (Homo sapiens) (UniProt P06401). Kind of assay: qHTS assay to identify small molecule antagonists of the progesterone receptor (PR) signaling pathway (AID 1346795; active means well fitted inhibition curve with a large enough effect in the signal ratio in the repeat runs, not every such curve was filed as active; the % refers to the signal ratio). In outline: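 After 6 hr plating at 37C in 2% stripped-serum medium, PR-UAS-bla HEK293T cells got compounds, then 1 nM R5020. Sixteen hours later, LiveBLAzer substrate was applied for 2 hr at room temperature and fluorescence was recorded.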
Chain of Progesterone receptor (Homo sapiens) (P06401 whole entry, looked up): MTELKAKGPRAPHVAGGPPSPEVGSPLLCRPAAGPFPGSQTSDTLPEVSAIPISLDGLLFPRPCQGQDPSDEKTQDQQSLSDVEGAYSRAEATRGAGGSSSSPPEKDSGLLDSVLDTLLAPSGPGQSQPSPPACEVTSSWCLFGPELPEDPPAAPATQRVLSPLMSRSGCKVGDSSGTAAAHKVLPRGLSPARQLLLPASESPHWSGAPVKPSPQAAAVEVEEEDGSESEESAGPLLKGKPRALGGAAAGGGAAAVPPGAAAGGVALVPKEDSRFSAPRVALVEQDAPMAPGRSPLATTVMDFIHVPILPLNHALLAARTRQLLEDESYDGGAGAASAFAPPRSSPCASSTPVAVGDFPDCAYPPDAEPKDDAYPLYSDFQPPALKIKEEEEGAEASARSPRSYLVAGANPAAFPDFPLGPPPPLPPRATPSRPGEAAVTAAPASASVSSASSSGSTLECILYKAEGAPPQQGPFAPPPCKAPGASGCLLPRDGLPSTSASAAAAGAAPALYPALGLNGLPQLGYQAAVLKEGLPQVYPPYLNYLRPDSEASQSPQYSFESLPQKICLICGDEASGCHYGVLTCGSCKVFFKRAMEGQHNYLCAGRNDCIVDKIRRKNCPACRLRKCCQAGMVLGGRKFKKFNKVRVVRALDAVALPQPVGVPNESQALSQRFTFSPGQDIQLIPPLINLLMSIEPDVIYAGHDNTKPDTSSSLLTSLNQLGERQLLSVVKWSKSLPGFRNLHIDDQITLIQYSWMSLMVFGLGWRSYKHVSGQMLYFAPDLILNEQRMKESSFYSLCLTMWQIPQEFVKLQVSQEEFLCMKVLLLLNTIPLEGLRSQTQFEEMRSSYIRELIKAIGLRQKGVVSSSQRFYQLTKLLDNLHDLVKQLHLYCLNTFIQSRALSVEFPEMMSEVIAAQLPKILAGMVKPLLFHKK
On the technique in general: qHTS replaces the single test concentration by a dilution series.

Assay [2] is described as follows: qHTS assay to identify small molecule agonists of the progesterone receptor (PR) signaling pathway - cell viability counter screen (AID 1346799; calls by dose curve; further: nearly all actives have a fitted effect of over 45% in size). In outline: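 Viability was scored by ATP luminescence (CellTiter-Glo, 30 min, room temperature) in the same wells used for the reporter readout, after 16 hr compound exposure of PR-UAS-bla HEK293T cells.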
Assay [3] can be described thus: qHTS assay to identify small molecule antagonists of the TGF-beta/Smad signaling pathway - cell viability counter screen (AID 1346824). Further: nearly all actives have a fitted effect of over 50% in size. The procedure, abridged:
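Cytotoxicity counter-screen run in the same wells as the beta-lactamase Smad reporter read: CellTiter-Glo luminescence after 30 min at room temperature. HEK 293T SBE-bla cells had 5 hr compound exposure at 37 C with TGF-beta1 (0.25 ng/mL stock).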

Assay [4] can be described thus: qHTS assay to identify small molecule agonists of the TGF-beta/Smad signaling pathway - cell viability counter screen (AID 1346829). Further: top concentration of the series differs between compounds; nearly all actives have a fitted effect of over 45% in size. The procedure, abridged:
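After overnight seating at 37 C and 5% CO2, reporter cells got compounds for 5 hr and FRET substrate for 2 hr; cell viability then came from CellTiter-Glo luminescence.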

Assay [5] is described as follows: qHTS assay to identify small molecule agonists of the TGF-beta/Smad signaling pathway (AID 1346859; active means well fitted activation curve with a large enough effect in the signal ratio in the repeat runs, not every such curve was filed as active; the % refers to the signal ratio; further: series mostly up to about 77 µM). The procedure, abridged:
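Dual-wavelength fluorescence (460/530 nm emission) quantified beta-lactamase expression under the Smad binding element in HEK 293T cells following 5 hr compound treatment at 37 C.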

The target of assay [6] is Thyrotropin-releasing hormone receptor (Homo sapiens) (UniProt P34981). Kind of assay: qHTS assay to identify small molecule antagonists of the thyrotropin-releasing hormone receptor (TRHR) signaling pathway (AID 1346877; active means well fitted inhibition curve with a large enough effect in the repeat runs, not every such curve was filed as active; further: potency means the concentration at half of the fitted maximal effect). The procedure, abridged:
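Cells (TRHR-HEK293) are plated and kept 18 h at 37 °C/5% CO2. A calcium-sensitive dye is added for 2 h, compound follows for 5 min at room temperature, and TRH is then given at 1 nM final.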

For assay [7] the target is unchanged. Kind of assay: qHTS assay to identify small molecule agonists of the thyrotropin-releasing hormone receptor (TRHR) signaling pathway (AID 1346891; calls by dose curve; further: potency means the concentration at half of the fitted maximal effect;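 on activation: HEK293 cells expressing TRHR with calcium dye readout; series mostly up to about 58 µM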). In outline: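 Kinetic fluorescence (3 min, 1 s intervals) reported intracellular calcium after compound transfer onto TRHR-Hek293 cells pre-loaded with dye for 2 h at 37 °C.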
Assay [8] can be described thus: Caspase-3/7 induction in HepG2 cells by small molecules, qHTS assay (AID 1346978). Further: nearly all actives have a fitted effect of over 15% in size. The procedure, abridged:
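Caspase-3/7 induction was measured by Caspase-Glo 3/7 luminescence (30 min, room temperature) after a 17 hr compound exposure of wild-type HepG2 cells seeded at 2,000 per well and pre-incubated 5 hr.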

A short description of assay [9]: Caspase-3/7 induction in CHO-K1 cells by small molecules, qHTS cell viability counter screen (AID 1346979). Further: nearly all actives have a fitted effect of over 35% in size. The procedure, abridged: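 Seeding: 1,500 CHO-K1 cells/well. Rest: 5hr, 37C. Treatment: compounds in DMSO, 16hr. Read: CellTiter-Fluor, 1hr, fluorescence.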
Assay [10] is described as follows: Caspase-3/7 induction in CHO-K1 cells by small molecules, qHTS assay (AID 1346980). Further: nearly all actives have a fitted effect of over 15% in size. Further: potency means the concentration at half of the fitted maximal effect. In outline:
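Luminescent Caspase-Glo 3/7 read (30min, room temperature) quantified apoptosis induction. Cells were wild-type CHO-K1, treated with compound for 17hr at 37 C and 5% CO2.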

Assay [11] is described as follows: Caspase-3/7 induction in HepG2 cells by small molecules, qHTS cell viability counter screen (AID 1346981). Further: nearly all actives have a fitted effect of over 30% in size. Further: potency means the concentration at half of the fitted maximal effect. The procedure, abridged:
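Steps: seed 2,000 HepG2 cells per well; incubate 5 hr at 37 C; pin-add compounds in DMSO; incubate 16 hr; add CellTiter-Fluor; after 1 hr at 37 C and 5% CO2, read fluorescence.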

Assay [12] addresses Nuclear receptor subfamily 1 group I member 2 (Homo sapiens) (UniProt O75469). Kind of assay: Human pregnane X receptor (PXR) small molecule agonists, qHTS assay (AID 1346982). Further: nearly all actives have a fitted effect of over 35% in size. Further: potency means the concentration at half of the fitted maximal effect. The procedure, abridged: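 Agonist mode qHTS: PXR-Luc HepG2 cells plated 5 hr before DMSO-dissolved compounds were pinned in, cultured 24 hr at 37 C, 5% CO2; ONE-Glo luminescence readout.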
The target in assay [13] is Nuclear receptor subfamily 1 group I member 2 (Rattus norvegicus) (UniProt Q9R1A7). The experiment in a line: Rat pregnane X receptor (rPXR) activation by small molecules, qHTS assay (AID 1346983). Further: nearly all actives have a fitted effect of over 20% in size. The note with it: rPXR luciferase reporter cells, One-Glo luminescence, 24 h; stronger effect = higher value. In outline: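 Luminescent readout (One-Glo luciferase, 30 min room temperature) followed 24 hr compound treatment at 37 C of rPXR cells plated 2,000 per well and preincubated 5hr; qHTS format with compounds delivered in DMSO.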
Chain of Nuclear receptor subfamily 1 group I member 2 (Rattus norvegicus) (Q9R1A7 whole entry, looked up): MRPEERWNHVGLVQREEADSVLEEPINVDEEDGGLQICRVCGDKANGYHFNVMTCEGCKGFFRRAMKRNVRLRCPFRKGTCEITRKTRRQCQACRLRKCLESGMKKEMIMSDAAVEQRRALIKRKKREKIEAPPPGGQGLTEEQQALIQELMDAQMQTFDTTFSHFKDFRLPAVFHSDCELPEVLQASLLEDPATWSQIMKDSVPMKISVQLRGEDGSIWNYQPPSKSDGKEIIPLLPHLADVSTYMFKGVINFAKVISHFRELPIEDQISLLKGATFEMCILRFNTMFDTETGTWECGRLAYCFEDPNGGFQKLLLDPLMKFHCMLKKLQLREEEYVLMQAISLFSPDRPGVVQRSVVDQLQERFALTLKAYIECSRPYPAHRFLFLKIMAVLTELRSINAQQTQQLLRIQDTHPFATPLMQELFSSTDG

Assay [14] has as its target Nuclear receptor subfamily 1 group I member 2 (Homo sapiens) (UniProt O75469). Kind of assay: CYP3A4 induction through human pregnane X receptor (PXR) by small molecules, qHTS assay (AID 1346984). Further: nearly all actives have a fitted effect of over 40% in size. The procedure, abridged:
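Steps: seed DPX-2 cells, 5 hr at 37C; pin-transfer compounds; 24 hr at 37C; add Luciferin-IPA (3uM final), 3 hr at 37C; add One-Glo, 30 min RT; read luminescence.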

The target is the same in assay [15]. The experiment in a line: Human pregnane X receptor (PXR) activation by small molecules, qHTS assay (AID 1346985). Further: nearly all actives have a fitted effect of over 40% in size. Further: potency means the concentration at half of the fitted maximal effect. The procedure, abridged:
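DPX-2 cells (HepG2 co-transfected with a PXR response element and a CYP3A4-promoter luciferase construct) were seeded at 2,000 per well, rested 5 hr at 37C, then exposed to DMSO-dissolved compounds for 24 hr. Activation was read as luciferase luminescence.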

In assay [16] the target is Cytochrome P450 2D6 (Homo sapiens) (UniProt P10635). The experiment in a line: Cytochrome P450 Family 2 Subfamily D Member 6 (CYP2D6) small molecule antagonists: luciferase reporter qHTS assay (AID 1671196). Further: nearly all actives have a fitted effect of over 50% in size. Further: potency means the concentration at half of the fitted maximal effect. In outline: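 P450-Glo format: CYP2D6 converts a proluciferin substrate to luciferin in an NADPH-driven reaction lasting 1 h at room temperature. Light output, proportional to CYP2D6 activity, reflects interference by test chemicals.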
Chain of Cytochrome P450 2D6 (Homo sapiens) (P10635 whole entry, looked up): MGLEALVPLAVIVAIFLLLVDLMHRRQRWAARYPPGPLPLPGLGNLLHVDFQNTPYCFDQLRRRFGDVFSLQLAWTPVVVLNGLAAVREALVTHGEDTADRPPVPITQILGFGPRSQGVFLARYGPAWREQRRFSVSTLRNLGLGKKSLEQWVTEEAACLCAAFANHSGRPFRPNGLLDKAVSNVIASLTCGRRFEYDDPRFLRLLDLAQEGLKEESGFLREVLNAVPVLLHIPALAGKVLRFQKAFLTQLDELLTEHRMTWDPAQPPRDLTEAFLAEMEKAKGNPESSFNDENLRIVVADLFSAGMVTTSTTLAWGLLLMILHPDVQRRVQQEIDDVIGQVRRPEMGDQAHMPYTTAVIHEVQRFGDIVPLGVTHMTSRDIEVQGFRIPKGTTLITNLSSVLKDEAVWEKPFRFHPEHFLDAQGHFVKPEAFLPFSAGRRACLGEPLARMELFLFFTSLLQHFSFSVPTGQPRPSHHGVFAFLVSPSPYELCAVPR
In general terms: In a reporter assay the amount or activity of a reporter protein is the signal.

For assay [17], the target named is Cytochrome P450 2C19 (Homo sapiens) (UniProt P33261). The experiment in a line: Cytochrome P450 Family 2 Subfamily C Member 19 (CYP2C19) small molecule antagonists: luciferase reporter qHTS assay (AID 1671197). Further: nearly all actives have a fitted effect of over 65% in size. Further: potency means the concentration at half of the fitted maximal effect. In outline: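 Inhibition of CYP2C19 was scored from loss of luminescence in a P450-Glo proluciferin substrate assay, NADPH-started and run 1 h at 37C, with ketoconazole as positive control.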
Chain of Cytochrome P450 2C19 (Homo sapiens) (P33261 whole entry, looked up): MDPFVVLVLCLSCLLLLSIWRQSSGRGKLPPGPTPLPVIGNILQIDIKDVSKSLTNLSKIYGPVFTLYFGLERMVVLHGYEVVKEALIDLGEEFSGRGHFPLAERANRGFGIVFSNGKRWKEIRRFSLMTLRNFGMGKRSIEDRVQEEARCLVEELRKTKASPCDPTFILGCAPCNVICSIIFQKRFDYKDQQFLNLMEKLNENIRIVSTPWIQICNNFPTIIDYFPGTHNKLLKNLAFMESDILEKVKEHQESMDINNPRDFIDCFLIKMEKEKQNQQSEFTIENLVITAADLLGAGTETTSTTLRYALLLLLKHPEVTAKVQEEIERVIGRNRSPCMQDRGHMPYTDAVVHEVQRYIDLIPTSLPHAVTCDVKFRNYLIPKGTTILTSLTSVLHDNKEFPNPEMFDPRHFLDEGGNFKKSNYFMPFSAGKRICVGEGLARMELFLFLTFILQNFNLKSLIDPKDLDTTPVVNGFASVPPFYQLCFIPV

Assay [18] has as its target Cytochrome P450 2C9 (Homo sapiens) (UniProt P11712). Kind of assay: Cytochrome P450 Family 2 Subfamily C Member 9 (CYP2C9) small molecule antagonists: luciferase reporter qHTS assay (AID 1671198). Further: nearly all actives have a fitted effect of over 50% in size. Further: potency means the concentration at half of the fitted maximal effect. The procedure, abridged: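 Enzyme-substrate mix preincubated with compound 10 min at room temperature; reaction started with NADPH regeneration solution, 1 h 37C. Luminescent luciferin product read after 20 min detection reagent.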

Assay [19] in a line: Human pregnane X receptor (PXR) small molecule agonists, qHTS cell viability counter screen (AID 1346977). Further: nearly all actives have a fitted effect of over 50% in size. In outline:
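HepG2 cells stably carrying the PXR-Luc reporter are cultured with 5% charcoal-stripped FBS and treated with compounds for 24hr. CellTiter-Fluor is added at 23hr and fluorescence is read after 1hr.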

Values joined by “and” are separate entries in the source; they are usually repeats but may differ in a detail not shown here. Equal entries are not always repeated. Records with an inconclusive call do not appear. Where a structure was tested more than once in an assay, its records may differ in their call. Active and inactive are the calls of the source. Unless noted, the call rests on the fitted dose curve; in most records, active means well fitted curve in the direction sought with a large enough effect in the repeat runs; inconclusive means weak or mixed curves; inactive means no such curve, though single readings can be large; an effect the other way counts as inactive or inconclusive.
On the % scale 0 is the no-effect control and ±100 the full control effect.

Chain of Nuclear receptor subfamily 1 group I member 2 (Homo sapiens) (O75469 whole entry, looked up): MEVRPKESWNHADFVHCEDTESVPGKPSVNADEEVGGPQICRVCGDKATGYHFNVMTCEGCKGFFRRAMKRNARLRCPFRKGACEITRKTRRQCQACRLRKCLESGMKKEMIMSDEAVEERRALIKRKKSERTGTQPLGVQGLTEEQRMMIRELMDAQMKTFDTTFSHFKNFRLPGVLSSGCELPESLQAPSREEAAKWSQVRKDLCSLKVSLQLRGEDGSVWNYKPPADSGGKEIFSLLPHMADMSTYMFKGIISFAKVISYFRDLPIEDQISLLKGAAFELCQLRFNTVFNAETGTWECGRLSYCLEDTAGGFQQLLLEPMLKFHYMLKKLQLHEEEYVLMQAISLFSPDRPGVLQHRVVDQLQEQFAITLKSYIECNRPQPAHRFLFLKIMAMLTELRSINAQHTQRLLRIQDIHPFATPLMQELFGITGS
Chain of Thyrotropin-releasing hormone receptor (Homo sapiens) (P34981 whole entry, looked up): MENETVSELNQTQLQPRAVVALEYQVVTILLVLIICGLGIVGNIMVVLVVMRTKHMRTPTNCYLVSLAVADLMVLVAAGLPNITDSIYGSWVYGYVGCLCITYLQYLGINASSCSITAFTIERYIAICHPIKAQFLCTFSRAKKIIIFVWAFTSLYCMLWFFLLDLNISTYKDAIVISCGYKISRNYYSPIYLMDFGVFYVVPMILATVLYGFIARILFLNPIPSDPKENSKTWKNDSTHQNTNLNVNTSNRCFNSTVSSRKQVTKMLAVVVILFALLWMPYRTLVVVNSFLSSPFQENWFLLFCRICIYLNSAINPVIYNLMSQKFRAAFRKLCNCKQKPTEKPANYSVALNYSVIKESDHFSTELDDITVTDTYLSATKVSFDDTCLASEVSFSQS
Chain of Cytochrome P450 2C9 (Homo sapiens) (P11712 whole entry, looked up): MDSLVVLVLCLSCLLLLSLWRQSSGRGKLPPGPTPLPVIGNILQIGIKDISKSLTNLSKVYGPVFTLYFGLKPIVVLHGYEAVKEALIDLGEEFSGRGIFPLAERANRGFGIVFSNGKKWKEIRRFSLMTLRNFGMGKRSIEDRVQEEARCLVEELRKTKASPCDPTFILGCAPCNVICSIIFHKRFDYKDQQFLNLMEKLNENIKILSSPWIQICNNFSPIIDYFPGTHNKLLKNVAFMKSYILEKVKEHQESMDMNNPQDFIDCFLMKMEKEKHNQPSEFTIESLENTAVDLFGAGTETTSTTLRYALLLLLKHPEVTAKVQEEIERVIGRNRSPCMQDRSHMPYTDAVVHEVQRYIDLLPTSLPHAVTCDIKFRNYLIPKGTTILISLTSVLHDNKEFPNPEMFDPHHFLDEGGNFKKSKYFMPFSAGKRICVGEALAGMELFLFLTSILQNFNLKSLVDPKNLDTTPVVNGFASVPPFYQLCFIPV

With `NC(=Nc1ccccc1)Nc1ccccc1`, the Potency entry in assay [1], in [2], in [3], in [4], in [8] and in assay [9] was “inactive” in each case. For the same compound, the Potency entry in [10], in assay [14] and in [15] was “inactive” throughout. The call in assay [5] was inactive. The Potency was 10.1 µM (active) and inactive in assay [6]; 7.76 µM (active) and 15.1 µM (active) in [7]; 20.5 µM (active) in assay [11]; 3.86 µM (active) and 11.9 µM (active) in [12]; 212 nM (active) and 617 nM (active) in assay [16]; 39.9 µM (active) and inactive in assay [17]. Also, the Potency in assay [18] is 89.4 µM (active) and inactive. For the same compound, the max activation in assay [13] was -2.33% (inactive).
With `C=CC(=O)OCCCCCCCC`, the Potency result in assay [1], in assay [2], in assay [3], in assay [4], in assay [8] and in [9] was “inactive” in each case. In addition, the Potency entry in assay [10], in assay [11], in assay [12], in [16], in assay [17] and in [18] was “inactive” each time. In assay [5], the compound was called inactive.
As to `c1cc(C(c2ccc(OCC3CO3)cc2)C(c2ccc(OCC3CO3)cc2)c2ccc(OCC3CO3)cc2)ccc1OCC1CO1` (stereo not given), the Potency result in [1], in assay [2], in assay [4], in assay [6], in [7] and in assay [19] was “inactive” in each case. In addition, the Potency entry in assay [8] and in assay [11] was “inactive” throughout. The Potency is 28.3 µM (active) in [10]; 40 µM (active) and 7.69 µM (active) in [12]; 46.5 µM (active) and inactive in assay [16]; 104 µM (active) and 56.4 µM (active) in assay [17]; 10.4 µM (active) and 22.4 µM (active) in [18].
For the compound `COc1ccc(COC(C)=O)cc1`, the Potency result in assay [1], in assay [2], in [3], in assay [4], in assay [19] and in assay [8] was “inactive” each time. Besides, the Potency entry in assay [9], in assay [10], in assay [11], in [12], in assay [16] and in assay [18] was “inactive” throughout. The call in assay [5] was inactive. The Potency in assay [17] is 45.6 µM (active) and inactive.
Consider `COC(c1ccccc1)(c1ccccc1)[C@H](Oc1nc(C)cc(C)n1)C(=O)O`, for which the Potency entry in [1], in assay [2], in [3], in [4], in assay [19] and in assay [8] was “inactive” in each case. Besides, the Potency result in [9], in assay [10], in assay [11], in assay [12], in assay [14] and in assay [16] was “inactive” throughout. For the same compound, the Potency result in assay [17] and in assay [18] was “inactive” each time. Also, in assay [5], the result was inactive. For the same compound, the max activation in assay [13] was -2.41% (inactive). Besides, the Potency in assay [15] was 10 µM (active).
For `Nc1nc2ccccc2[nH]1`, the Potency result in assay [1], in assay [2], in assay [3], in [4], in [6] and in [7] was “inactive” throughout. The Potency entry in assay [19], in [8], in assay [9], in assay [10], in [11] and in assay [17] was “inactive” throughout. Further, the Potency entry in assay [18] is “inactive”. In addition, the outcome in [5] was inactive. For the same compound, the Potency in [16] is 62.5 µM (active).

These data come from PubChem BioAssay (Tox21).
